Compound activity: PubChem BioAssay, National Center for Advancing Translational Sciences (NCATS)
KB-3-1 tox – kills parental KB-3-1 adenocarcinoma cells; 400,000 tested, 1.4% active; KB-3-1 viability, CellTiter-Glo ATP luminescence, 72 h; AID 1347075; Potency, µM (doses to about 46.1 µM), hits mostly cytotoxic; note: % is set by controls: 0 for no effect and ±100 for the full control effect; nearly all actives have a fitted effect of over 60% in size
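KB-3-1 parental drug-naive adenocarcinoma cells in DMEM/10% FBS, incubated 72 h at 37 C with pin-transferred compounds across a concentration series. Viability by CellTiter-Glo luminescence; concentration-response curves fitted after normalization.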
VP16 counter – counter-screen for ROR gamma inhibitors: Gal4-VP16 reporter; Drosophila S2 Gal4-VP16 UAS-luciferase, luminescence, 20 h; Potency, µM (highest dose often 53.6 µM), for the others: at the highest dose activity, negative = inhibition, actives largely listed as inhibitors; 310,000 tested, 3.5% active; AID 2546;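 note: Gal4-VP16 expression switched on by copper sulfate through the metallothionein promoter; % is set by controls: 0 for no effect and ±100 for the full control effect; nearly all actives have a fitted effect of over 50% in size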
RORg inh – ROR gamma (mouse) transcription inhibition; P51450; Drosophila S2 Gal4-RORgamma UAS-luciferase reporter, 20 h; Potency, µM (titrated, usually from 53.6 µM), for inactives: at the highest dose activity change, negative = inhibition, most hits filed as inhibitors; 310,000 tested, 5.4% active; note: % is set by controls: 0 for no effect and ±100 for the full control effect; nearly all actives have a fitted effect of over 60% in size
Target sequence (P51450 whole entry, looked up, the tested form may be a part): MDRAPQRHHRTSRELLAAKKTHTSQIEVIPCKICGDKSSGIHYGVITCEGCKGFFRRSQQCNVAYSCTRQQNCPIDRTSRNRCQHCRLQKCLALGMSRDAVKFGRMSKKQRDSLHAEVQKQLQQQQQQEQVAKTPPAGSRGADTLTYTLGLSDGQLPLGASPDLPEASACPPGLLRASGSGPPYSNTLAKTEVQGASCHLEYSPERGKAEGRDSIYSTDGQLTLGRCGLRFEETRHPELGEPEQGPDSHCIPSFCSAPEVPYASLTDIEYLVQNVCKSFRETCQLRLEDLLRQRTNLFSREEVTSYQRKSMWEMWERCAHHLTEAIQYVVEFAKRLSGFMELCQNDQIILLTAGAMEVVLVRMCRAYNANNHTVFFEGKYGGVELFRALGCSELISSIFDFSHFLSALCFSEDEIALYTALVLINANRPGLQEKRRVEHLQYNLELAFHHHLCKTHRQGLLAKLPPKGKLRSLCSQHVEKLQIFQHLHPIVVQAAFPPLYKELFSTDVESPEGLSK
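Schneider cells (Drosophila), stable Gal4 DBD–ROR gamma + UAS-luc; 1 hr cmpd preincubation; Cu2+ induction 700 uM final; 20 hr ambient; luminescence.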
MCF10A rereplic – inducers of DNA re-replication in MCF 10A breast cells; MCF 10A DNA re-replication, Hoechst nuclear intensity, 48 h; AID 624296; Potency, µM (doses to about 46.1 µM), inactives show top-dose activity, positive = re-replication, usual class: activators; 350,000 tested, 2.9% active; note: % of control where 0% means no effect; nearly all actives have a fitted effect of over 50% in size
SW480 rerep – inducers of DNA re-replication in SW480 colon cancer cells | SW480 DNA re-replication, Hoechst DNA content imaging, 48 h | Potency, µM (series often up to 46.1 µM), without a hit: at the highest dose re-replication activation, usual class: activators | 340,000 tested, 1.8% active | AID 624297; note: % of control where 0% means no effect; nearly all actives have a fitted effect of over 55% in size
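Hoechst fluorescence of nuclei (405 nm excitation, 500-530 nm emission) measured by plate-scanning imager after 48 hr compound exposure at 37 C; re-replication scored as increased number of nuclei with elevated intensity.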
KB-V1 cytotox – KB-V1 MDR subline cytotoxicity | KB-V1 MDR cells viability, CellTiter-Glo, 72 h | Potency, µM (doses to about 46.1 µM), usual class: cytotoxic | 400,000 tested, 3.4% active | AID 1347076; note: % is set by controls: 0 for no effect and ±100 for the full control effect; nearly all actives have a fitted effect of over 60% in size
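Luminescent ATP read-out (CellTiter-Glo, 10 min) measures survival of drug-selected KB-V1 MDR cells after 72 h, 37 degrees C compound exposure. Medium: phenol-red-free DMEM, 10% FBS. Values from fitted concentration-response curves.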
Starred values were filed as active, the others as inactive; i = inactive; ? = inconclusive; nt = not tested or not shown; [ ] = dose if it differs, or a comment. Hits are enriched below; roughly 10% of the tested compounds scored in any of these assays. Calls come from the whole dose curve; as a rule, active = well fitted curve in the direction sought with a large enough effect; inconclusive = small, poorly fitted or top-dose-only effect, or another doubt; inactive = no such curve, though single readings can be large; an effect the other way counts as inactive or inconclusive. Potency is the fitted concentration of half-maximal effect.

SMILES	KB-3-1 tox	VP16 counter	RORg inh	MCF10A rereplic	SW480 rerep	KB-V1 cytotox
CCOc1ccccc1NC(=O)CSc1nc2ccccc2c2nc(CCn3cncc3C)nn12	i	nt	nt	nt	nt	i
CCc1cccc2c(C(=O)CN3C(=O)NC(C)(c4cccc5ccccc45)C3=O)c[nH]c12 (configuration not stated)	?	-17%	?	15µM*	20%	23µM*
S=C(NCCNC(=S)Nc1ccccc1)Nc1ccccc1	i	0%	-37%[1.91 µM]	5%	-8%	i
Cc1c(Cl)cccc1NS(=O)(=O)c1cc2c(cc1Cl)CCC(=O)N2	i	nt	nt	nt	nt	i
COC(=O)CSc1nc2sc3c(c2c(=O)n1-c1ccccc1C)CC(C)(C)OC3	i	nt	nt	nt	nt	i
O=C(N/C(=C\c1cccnc1)C(=O)N1CCC(O)CC1)c1ccccc1	i	5%	-16%	-1%	0%	i
COc1cc(/C=C/c2ccc3cccc(OC)c3n2)c(O)c([N+](=O)[O-])c1	?	-3%	-35%	4%	-1%	i
CCOc1ccc(CNCc2c(C(=O)O)c(C)n(Cc3c(F)cccc3Cl)c2C)cc1OC	i	nt	nt	nt	nt	?
CCn1c2ccccc2c2nnc(SCC(=O)c3ccccc3)nc21	i	4%	13µM*	?	-11%	?
c1cc(CSc2nnc(-c3ccc4c(c3)OCO4)o2)ccn1	i	5%	-23%	-9%	-5%	23µM*
CCCCn1nnnc1C(c1cc2ccccc2o1)N1CCN(C(=O)OCC)CC1 (configuration not stated)	i	nt	nt	nt	nt	i
Cc1ccc(-c2nc3ccccc3s2)cc1NC(=S)NC(=O)/C=C/c1ccco1	?	10µM*	4µM*	26%	?	?
O=c1cc(Nc2ccc3c(c2)OCCO3)[nH]c(=O)n1C1CCCCC1	?	2%	7%	?	12µM*	i
Cc1cc(C)n2nc(SCc3nnc(SCc4ccccc4C)s3)nc2n1	i	-23%	21%	-7%	-20%	21µM*
O=C(O)c1ccc(Cl)c(S(=O)(=O)N(Cc2ccccc2)c2ccc(F)cc2)c1	i	-18%	-2%	?	2%	?
O=S(=O)(Nc1cccc2ccccc12)c1ccccc1	i	-1%	1%	?	?	i
Fc1cccc(Nc2ncnc3[nH]ncc23)c1	i	-14%	-17%	4.1µM*	-25%	i
COc1ccc(CC(=O)Nc2nc(OCC(F)(F)F)cnc2-c2ccc(Cl)cc2Cl)cc1	i	nt	nt	nt	nt	?
Cc1ccc(C(O)c2nc3ccccc3n2C(C)C)cc1 (configuration not stated)	i	-9%	?	8%	2%	i
CCOC1=C2CN(S(=O)(=O)c3ccc(C)cc3)C(c3ccc(CC)cc3)CC2N(S(=O)(=O)c2ccc(C)cc2)C(c2ccc(CC)cc2)C1 (configuration not stated)	1µM*	nt	nt	nt	nt	i
Cn1cc(CC(=O)NCCCN2CCOCC2)c2ccccc21	i	-2%	8%	0%	-15%	i
CSc1cccc(NC(=O)c2ccc3c(c2)c(C)c(C)n3Cc2ccc(F)cc2)c1	i	nt	nt	nt	nt	i
O=C(Nc1nc(-c2ccccn2)cs1)c1cc2ccccc2o1	?	11µM*	1.6µM*	?	?	?
CN(C)CCCNS(=O)(=O)c1ccc(N2CCC(c3ccc(Cl)cc3)=N2)cc1	nt	0%	-18%	nt	nt	nt
C=CCNC(=S)NNC(=O)COc1ccc(Br)cc1	i	3.5µM*	5µM*	-3%	-7%	i
SMILES	KB-3-1 tox	VP16 counter	RORg inh	MCF10A rereplic	SW480 rerep	KB-V1 cytotox
C=CCn1c(O)c(N=NC(=O)OC(C)(C)C)c2ccccc21	i	21%	18%	-1%	-6%	i
O=S(=O)(c1ccccc1)N1CCN(C2CCCCCCC2)CC1	i	-3%	13µM*	?	2%	i
c1ccc(-c2nc3nonc3nc2-c2ccccc2)cc1	i	?	11µM*	?	?	?
COc1c(Br)cc(C(N)=O)cc1OCc1ccccc1	i	5%	-13%	?	0%	i
O=C(Nc1nc(-c2ccccn2)cs1)c1ncc(Cl)c(Cl)c1Cl	i	10µM*	6.3µM*	?	15%	?
COc1ccc2[nH]c3c(c2c1)CCNC3=O	?	-7%	13%	6%	-8%	?
COc1ccccc1/C=C/C=N/n1c(-c2cc(-c3ccccc3)n[nH]2)n[nH]c1=S	i	4%	?	?	-5%	i
CC1(N)CCC(C(C)(C)N)CC1 (configuration not stated)	nt	7%	8%	nt	nt	nt
Cc1ccc2nc(-c3ccc(NS(=O)(=O)c4ccc(F)c(F)c4)cc3)sc2c1	i	?	-42%	10µM*	?	i
C#CCN1C=C(C(=O)OCC)C(C)N(Cc2ccccc2I)S1(=O)=O (configuration not stated)	i	nt	nt	23µM*	1.3µM*	i
COCc1cc(=O)[nH]c(Nc2nc(C)c3ccccc3n2)n1	?	?	-14%	?	?	21µM*
O=C(NC(=O)N1CCCCC1)c1ccccc1	i	5%	29%	-2%	-3%	i
CCN(CC)S(=O)(=O)c1ccc(S(=O)(=O)N2CCC(C(=O)NC3CCN(Cc4ccccc4)CC3)CC2)cc1	i	3%	20%	-1%	0%	i
CCCc1nnc(NC(=S)Nc2ccccc2)s1	i	0.63µM*	0.63µM*	-1%	5%	i
Cc1nc2c(=O)n(C)c(=O)n(C)c2nc1Cl	15µM*	7.1µM*	?	1.8µM*	?	?
CCOCCCNC(=S)NCCc1ccccc1	i	13µM*	11µM*	0%	3%	i
C/C(=N\NC(=S)Nc1cccc(C)c1)c1cccc(N)c1	i	3.2µM*	4.5µM*	-1%	1%	i
